Assay outcomes from PubChem BioAssay.
Only some compounds are listed: those with a hit (about 13% of all), similar ones and a draw of the others.
Pf growth 48h – inhibits P. falciparum growth in the first generation, 48 h | P. falciparum luciferase growth in erythrocytes, 48 h | Potency, µM (series often up to 28.7 µM), without a hit: top-dose activity change, negative = inhibition, actives largely listed as inhibitors | 5.9% of 310,000 active; also: potency is read from the fitted curve at half-maximal effect
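Read-out is firefly luciferase luminescence from an integrated reporter in P. falciparum, so falling signal marks reduced parasite growth. Infected erythrocytes were at 2% hematocrit and 0.1% parasitemia (final) in Albumax-supplemented RPMI 1640.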
Pf growth 96h – inhibits malaria parasite growth, 96 h | P. falciparum luciferase reporter growth, 96 h | Potency, µM (top dose mostly 28.7 µM), inactives show at the highest dose activity change, negative = inhibition, usual class: inhibitors | 6.9% of 320,000 active | AID 504834; also: potency is read from the fitted curve at half-maximal effect
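Readout is luminescence from an integrated firefly luciferase in P. falciparum. Red cells, 2% hematocrit and 0.05% parasitemia final, were cultured with compound through two parasite generations (96 hours) at 37 C, 5% CO2.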
HCV inhibitor – inhibitors of hepatitis C virus infection. AID 651820. 3.4% of 340,000 active. Huh7.5.1 HCVcc-Cre infection, luciferase reporter, 44 h. Potency, µM (top dose mostly 41.8 µM), without a hit: top-dose activity change, negative = inhibition, hits mostly inhibitors; also: potency is read from the fitted curve at half-maximal effect
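Antiviral activity was scored by luciferase reporter output from cells infected with HCVcc-Cre (~0.5 moi) in presence of compound, 44 h infection period, cells seeded 1,000/well 4 h prior.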
HCMV inh – inhibitors of human cytomegalovirus; HFF cells, HCMV-luciferase reporter, 72 h; hits give low values; activity change, negative = inhibition, % at 57.5 µM; 4.5% of 410,000 active; in the data active = activity change below about -60%; inconclusive = no clear call, values can overlap the other calls; inactive = above about -39%
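Two-dose cell screen: HFF monolayers treated with compounds and infected with luciferase-expressing HCMV at 1 PFU/cell, 72 h at 37C, then lysed for luciferase measurement.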
The depositor's hits bear a star; ? = inconclusive; . = no result shown; [ ] = remark or other dose. Unless noted, calls follow the shape of the dose curve; as a rule, active = well fitted inhibition curve with a large enough effect; inconclusive = small, poorly fitted or top-dose-only effect, or another doubt; inactive = no such curve, though single readings can be large or run the other way. % is scaled to controls: 0 for no effect and ±100 for the full control effect.

SMILES | Pf growth 48h | Pf growth 96h | HCV inhibitor | HCMV inh
COC(=O)C/C=C/[C@@H](C)[C@@H](/C=N/OC[C@@H](C)[C@H](OCc1ccccc1)C(C)C)NS(=O)(=O)c1ccc(C)cc1 | 13µM* | 9.3µM* | -15%[8.37 µM] | .
COc1ccccc1Nc1nc(NCC(C)C)nc(N)c1[N+](=O)[O-] | ? | ? | ? | -85*
CCc1nnc(SCC(=O)Nc2cc(Cl)c(OC)cc2OC)c2cc3oc(C)cc3n12 | . | . | . | 9
CCOC(=O)CSc1nc2ccc(NC(=O)c3ccc(F)cc3)cc2s1 | . | . | . | 22
CCOc1ccc(CNC(=O)c2sc3nc(C)cc(C)c3c2-n2cccc2)cc1 | . | . | . | 13
C=CCN1CC(O)=C(c2ccccc2)C1=N | 36% | 2% | 18% | -69*
Cc1ccc2nc(-c3cccc(Cl)c3)c(Cc3ccsc3)n2c1 | . | . | . | 66
CCOC(=O)c1ccccc1NC(=O)c1c2c(nc3ccccc13)C(=O)N(C1CCCCC1)C2 | . | . | . | -14
CC(C)C(=O)Nc1ccc(N2CCOCC2)c(S(=O)(=O)Nc2ccccc2Cl)c1 | . | . | -25% | -21
CCOc1ccccc1NC(=O)Cn1c(=O)n(Cc2ccccc2)c(=O)c2c(C)c(C)sc21 | . | . | . | -27
O=C(NC1CCCCCC1)c1cc2c(Cl)nc3ccccc3c2s1 | . | . | . | -1
Cc1sc(NC(=O)CSc2nnc(-c3ccc(F)cc3)o2)c(C#N)c1C | -13% | 9.3µM* | -13% | 9
Cc1cccn2c(Nc3ccccc3)c(-c3cccs3)nc12 | . | . | . | -61*
N[C@H](COP(=O)(O)O)C(=O)O | ? | -19% | . | .
CC1CCN(S(=O)(=O)c2ccc3c(c2)N(CC(=O)NCCN(C)C)C(=O)CO3)CC1 | . | . | . | 8
CCOc1ccc(N2CC(NC(=O)CCc3ccccc3)CC2=O)cc1 (centres undefined) | . | . | . | -7
CCOCCCn1c(=S)[nH]c2cc(C(=O)N3CCN(c4ccccc4)CC3)ccc2c1=O | 19% | 15µM* | ? | 0
CCOC(=O)c1ccc(NC(=O)Cn2nc(C)c3nn(-c4ccc(Cl)cc4)c(C)c3c2=O)cc1 | . | . | . | 8
CCCS(=O)(=O)N1CCN(Cc2ccc3c(c2)c2ccccc2n3CC)CC1 | 9.3µM* | 35% | ? | 4
CCOC(=O)C1=C(C)NC2=C(C(=O)CCC2)C1c1cn(Cc2ccc(Cl)cc2Cl)nc1-c1ccccc1 (centres undefined) | 0.12µM* | 0.74µM* | ? | -90*
CCOCCCn1c(SCC(=O)Nc2ccccc2OC)nc2c(oc3ccccc32)c1=O | . | . | . | -25
CC1Cc2cc(S(=O)(=O)N3CCN(c4ccccc4F)CC3)ccc2N1C(=O)C1CCC1 (centres undefined) | . | . | . | -11
COc1ccc(C(C)=O)cc1CSc1nc(Nc2ccc(F)c(F)c2)c2ccccc2n1 | . | . | . | -19
Cc1cc(C)c(OCCCCN(C)Cc2ccccc2)c(C)c1 | -10% | -12% | -26% | -61*
Cc1c(C(=O)NCc2ccc(F)cc2)c(-c2ccccc2)nn1-c1ccccc1 | . | 5.9µM* | -12% | -21
SMILES | Pf growth 48h | Pf growth 96h | HCV inhibitor | HCMV inh
COc1cc(NC(=O)CCc2c(C)nc3c4c(C)cc(C)nc4nn3c2C)cc(OC)c1 | . | . | . | -36
COc1cc(N(Cc2ccccc2)Cc2ccccc2)c2ncn(C(C)C)c2c1 | 5.9µM* | 7.4µM* | 11µM* | -87*
Cc1ccc2c(c1)c(=O)c(C(=O)c1ccncc1)cn2CC(=O)Nc1c(C)cccc1C | . | . | . | 42
Cc1ccc(NC2=C(Cl)C(=O)c3ccccc3C2=O)cc1 | 79% | 216% | 7.1µM* | 39
CC(C(=O)Nc1cccnc1)c1ccc([N+](=O)[O-])cc1 (centres undefined) | ? | -13% | 14% | 10
Cc1noc(C)c1COc1ccccc1C(=O)NCCc1ccccc1 | ? | ? | 3.2µM* | -16
CCOc1ccc(-c2ncncc2-c2ccccc2OC)c(O)c1 | 2.9µM* | ? | -39% | -38
CCc1noc(C)c1C(=O)N1CCCC(C(=O)c2cc(F)ccc2OC)C1 (centres undefined) | 8% | 12µM* | 0% | -16
CC(=O)Nc1ccc(NC(=O)CSc2nnc(CNc3ccc(F)cc3)n2CC2CCCO2)cc1 (centres undefined) | ? | 11% | 12% | -10
CCN(CC)CC(=O)Nc1cccc(S(=O)(=O)N2CCCC2)c1 | 103% | -4% | ? | -91*
Cc1c(C(=O)N(C)CCOc2ccccc2)oc2c(Cl)cccc12 | ? | -11% | -24% | ?
COc1ccc([C@H]2Cc3cccc(O)c3C(=O)O2)cc1O | 73% | 29% | ? | 2
COc1cc(/C=C2\SC(=S)N(CCC(=O)Nc3ccccc3O)C2=O)cc(OC)c1OC | ? | 13µM* | ? | -69*
COc1cc(OC)cc(C2=Cc3ccccc3C(CC(C)=O)N2c2ccc(-c3cncnc3)cc2)c1 (centres undefined) | . | . | . | 60
COc1ccccc1C1CC(c2c(-c3ccccc3)c3cc(Cl)ccc3[nH]c2=O)=NN1S(C)(=O)=O (centres undefined) | 12µM* | ? | ? | 9
CCOc1ccc(NC(=O)/C=C\C(=O)N(c2ccc(C(C)C)cc2)C(C(=O)NCc2ccco2)c2ccc(F)cc2)cc1 (centres undefined) | . | . | . | -61*
CC(=O)Nc1ccc(NS(=O)(=O)c2c(C(=O)N3CCCCCC3)c(C)n(C)c2C)cc1 | . | . | . | -13
Cc1cccc(-c2nc3c4ccccc4nc(NCCc4ccccc4)n3n2)c1 | . | . | . | 84
COCCNC(=O)C(c1ccc(C)o1)N(C(=O)c1snc(C(N)=O)c1N)c1cc(C)cc(C)c1 (centres undefined) | ? | . | -10% | -78*
Nc1nc(-c2ccccc2)cc(-c2ccccc2O)n1 | 20% | ? | 1% | -96*
O=C(c1cc2ccccc2cc1O)N1CCN(c2ccc([N+](=O)[O-])cc2)CC1 | 6.6µM* | ? | ? | 3
COc1ccc2[nH]c(=O)c(CN(Cc3cccs3)Cc3nnnn3C(C)(C)C)cc2c1 | ? | 99% | -15% | -67*
O=C(Nc1cc(Cl)cc(Cl)c1)C1CCC(=O)N1Cc1ccccc1Cl (centres undefined) | 9.3µM* | ? | 0% | -36
Cc1nc2ccc(F)cc2cc1C(=O)Nc1ccc(Cl)c(Cl)c1 | 17% | 31% | -16% | -61*
CCOC(=O)N1CCN(C(=O)c2ccccc2N(Cc2ccccc2)S(=O)(=O)c2ccccc2)CC1 | 4.7µM* | 22% | -19% | 7
Cc1ccccc1N(C(=O)c1cccs1)c1nc2ccccc2s1 | . | ? | ? | -18
NC(=O)COC(=O)c1cccnc1Nc1ccccc1F | 4% | 27% | 4% | -71*
